# Screening data from PubChem.
# Pf Dd2 inh – Plasmodium falciparum Dd2 growth inhibition. Potency, µM (highest dose often 28.9 µM), without a hit: at the top dose activity, negative = inhibition, usual class: inhibitors. AID 1347417. P. falciparum Dd2 growth, SYBR Green, 72 h. 120,000 compounds, 4.3% hits; active means well fitted inhibition curve with a large enough effect;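 further: plate controls were DMSO vehicle for no effect and reference drug for full effect; nearly all actives have a fitted effect of over 65% in size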
#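 Readout: SYBR Green fluorescence, 485 nm excitation, 535 nm emission, after ~16 h lysis at 37C. Before that, Dd2-infected red cells (2.5% hematocrit) grew 72 h with compound, 29 uM top final concentration.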
# * hit, by the source's call; i = inactive; [ ] = another dose, or the depositor's remark. Many of the other results were omitted from the sample, so hits are more common in it than they were. Potency means the concentration at half of the fitted maximal effect.
SMILES,Pf Dd2 inh
COc1cc2nc(NCc3ccc(C)cc3)n3nc(-c4ccccc4)nc3c2cc1OC,0.1µM*
CC(C)(C)C1CCc2nc(NC(=O)COc3ccccc3[N+](=O)[O-])sc2C1 (stereo not drawn),i
C=CCNC(=O)CCc1c(C)nn(-c2ccccc2)c1Oc1ccccc1,-22%
COC(=O)c1ccc(CN2C(=O)[C@@H]3C[C@@H](O)CN3C3(CN(CC4CC4)C3)C2=O)cc1,23%[44.1 µM]
CCCCC(=O)N1CCc2cc(OC)c(OC)cc2C1COc1ccc(C(=O)OCC)cc1 (stereo not drawn),11µM*
CC1=C(C(=O)Nc2ccc(C)cc2C)C(c2ccc(Br)cc2)n2ncc(C(=O)Nc3cccc(C)c3)c2N1 (stereo not drawn),1.1µM*
CS(=O)(=O)c1ccc(OC[C@H]2C[C@@H](NCc3ccc(F)cc3)[C@H](O)[C@@H]2O)cc1,-22%
Cc1ccccc1Nc1c(-c2c(F)cccc2Cl)nc2ccc(Br)cn12,10µM*
CC(C)C[C@@H]1N[C@H](C(=O)NCCCn2ccnc2)Cc2c[nH]c3cccc1c23,8.9µM*
COc1ccccc1CNC(=O)CCc1nc(C2CCCN2C(=O)NC(C)C)no1 (stereo not drawn),i
COc1cc(CNCCSc2nnnn2C)ccc1OCc1ccc(F)cc1,i
CCc1ccc(S(=O)(=O)c2cn(C)c3cc(N4CCOCC4)c(F)cc3c2=O)cc1,-19%
CCN1C(=O)Cc2cc(C(=O)NCCC(C)C)ccc21,i
O=C(Cn1ccn2nc3c(c2c1=O)CCCC3)Nc1ccc(C(F)(F)F)cc1,-11%
Cc1ncsc1CN(C)C1CCc2nn(C)c(=O)n2CC1 (stereo not drawn),14%
COc1cccc(N2C(=O)NC(=NC3CCCC3)C23CCCN(CC2CCCCC2)C3)c1 (stereo not drawn),10µM*
Cc1ccccc1NC(=O)c1c(NC(=O)c2ccccc2)sc2c1CCC2,4%
OC1(CN2CCC(Oc3cccnc3)CC2)CNCCOC1 (stereo not drawn),-11%
CN1CCC(NCc2nc3c(n2Cc2ccccc2)C(=O)N(CCOc2ccccc2)CCN3)CC1,-29%
O=C1NCCCCCCN(C(=O)C2CC2)[C@H]2C[C@H](C(=O)N3CCc4ccccc4C3)C[C@@H]12,i
CCCn1cc(C2CCN(S(=O)(=O)c3c(C)c(C)cc(C)c3C)CC2)c2ccccc21,10µM*
Cc1cc(C)cc(NC(=O)c2nnn(Cc3cccc(Br)c3)c2N)c1,i
O=C1CCN(C(=O)COc2ccccc2)CCCC(CO)CCN1 (stereo not drawn),-4%
COc1ccc(C(=O)Nc2ccc([C@H]3OCC(=O)N(C)[C@@H]3CO)cc2)cc1,-8%[44.1 µM]
Cc1ccc(CNC(=O)c2ccc(Cn3c(SCc4ccc(F)cc4)nc4cccnc43)cc2)o1,11µM*
SMILES,Pf Dd2 inh
CC(C)NC(=O)C[C@@H]1O[C@H](CNC(=O)NC(C)C)[C@@H](O)[C@H]1O,24%[44.1 µM]
CN1CCCCCCN(C(=O)C2CCCCC2)[C@H]2CCC[C@H]2C1=O,1%
CCN1C(=O)CCN(C(=O)c2cnc(C)cn2)CC12CCOCC2,22%
CCN1c2cc(C(=O)Nc3ccc(OC)c(Cl)c3)ccc2C(=O)N2CCCCCC21 (stereo not drawn),i
Cc1ccsc1C(=O)Nc1ccc2c(N3CCCCC3)ncnc2c1,11µM*
Clc1ccc(C2Cn3nnc(-c4nc(-c5ccc6c(c5)OCO6)no4)c3CO2)cc1 (stereo not drawn),i
O=C1Nc2ccccc2CNC12CCN(CC1CCCC1)CC2,-18%
COCC(=O)NC1CCC12CCN(C(=O)C(C)C)CC2 (stereo not drawn),0%
CN1CCN(c2cc(=O)c3ccnc(-c4ccnn4C)c3o2)CC1,-18%[44.1 µM]
COCC(=O)N1CCNC[C@H]1C(=O)N[C@@H](Cc1ccc(OC)cc1)C(=O)OC,22%[44.1 µM]
COc1cc(Nc2nc(-c3ccccc3F)no2)cc(OC)c1OC,13µM*
COCCc1noc(CC2CCOC3(CCN(C(=O)CCC4CCCC4)CC3)C2)n1 (stereo not drawn),i
Cc1ccc(C(=O)Nc2ccc(S(=O)(=O)N(Cc3ccccc3)c3ccccc3)cc2)cc1,94%
N#Cc1ccc(C(=O)N2CCOCCNC(=O)[C@@H]3CCC[C@@H]32)cc1,23%
Cc1nn(-c2ccccc2)c(C)c1[C@@H]1C=C[C@@H](NC(=O)CCCC(=O)O)C1,-1%[44.1 µM]
Cc1ccc(NC(=O)N2CCCC(Cn3cnc4cccnc43)C2)cc1F (stereo not drawn),-25%
CCOc1ccc(-c2nnc(SCC(=O)NC(C)CC)nc2-c2ccc(OCC)c(OC)c2)cc1OC (stereo not drawn),i
Cc1ccc(NC(=O)CN2C(=O)CCSc3ccc(S(=O)(=O)N4CCCC4)cc32)cc1,i
COc1nnc(-c2ccc(N3CCCCC3)c(NC(=O)c3ccc(C)cc3)c2)c2ccccc12,-8%
Cc1ccc(-c2cc3c(=O)n(CCNC(=O)c4cc(Cl)ccc4F)ccn3n2)c(C)c1,i
O=C(c1n[nH]c(=O)c2ccccc12)N1CCCC1c1nc(CCOCC2CC2)no1 (stereo not drawn),-18%
COCCC(=O)N1CCC(C2CCN(S(C)(=O)=O)CC2)C1 (stereo not drawn),26%
O=C(O)c1ccc(CN2Cc3[nH]cnc3C[C@H]2c2nc(-c3cccc([N+](=O)[O-])c3)no2)cc1,-6%
CC(C)C[C@@H](NC(=O)C1=C[C@@H](NC(=O)c2cccnc2)[C@@H](O)[C@H](O)C1)C(N)=O,19%[44.1 µM]
O=C(c1ccco1)c1cn(CCOc2ccc(F)cc2)c2ccccc12,1.3µM*
SMILES,Pf Dd2 inh
CCNC(=O)N1CCC(c2noc(COc3ccc(C)cc3)n2)CC1,10µM*
COc1ccccc1C(=O)N1CCCn2nc(C)c(-c3ccccc3Oc3ccccc3)c21,-19%[44.1 µM]
COc1ccc(OCC(=O)N2CCN(C(=O)c3cc(OC)c(OC)c(OC)c3)CC2)cc1,17%
Clc1cccc(-c2cnc([C@@H]3COCCN3C3CCCCC3)[nH]2)c1,11µM*
CCc1ccc(S(=O)(=O)N2[C@@H]3CC[C@H]2CC(NC(=O)c2ccc(F)cc2)C3)cc1 (stereo partly drawn),i
COc1ccc(CN2CCCCC23Cc2ccccc2CN(C(=O)CCC(=O)O)C3)cc1 (stereo not drawn),-22%
O=C(Nc1cccc(Cl)c1F)N1CCC(n2cnnc2C2CC2)C1 (stereo not drawn),-29%
CN1CC(=O)N(C2CCC2)Cc2c1ncnc2N1CCc2ccccc2C1,-22%
O=C(Cn1ccn2nc3c(c2c1=O)CCCC3)NCCCc1ccccc1,i
Cc1cc(C)n(Cc2ccc(C(=O)N3C[C@@H](Oc4cccnc4)C[C@H]3C(N)=O)o2)n1,-21%
Cc1ccc(CN2CCCC3(CN[S+](=O)([O-])c4ccccc4N3)C2)cc1 (stereo not drawn),-27%
Cc1ccc(NC(=O)c2cc3c(N4CCCC4)nc(C)cn3n2)cc1,-4%
O=C(Nc1ccccc1)O[C@@H]1CO[C@H]2[C@@H]1OC[C@@H]2n1nnnc1SCc1ccco1,i
CCc1ccccc1S(=O)(=O)N1C[C@@H](F)C[C@H]1C(=O)N1CCc2ccccc2C1,i
O=C(NCc1ccccc1)c1ccc(-c2cccc3c2CCNC3)o1,11µM*
CSCC(=O)N[C@H]1CN(Cc2cn(CCO)nc2C)C[C@@H]1C1CC1,1%
O=C(c1ccoc1)N1CCCC(CN2CCCC2)CC1 (stereo not drawn),-20%
CCc1ccc(NC(=O)c2cnn(-c3c(C)cccc3C)c2C2CCN(C(=O)OC(C)(C)C)CC2)cc1,-10%
